# Positions count from the first letter of the chain named.
# Experiments:
# Assay in all cases: protein-binding microarray (PBM); PBM: ~300 nM protein, 6 mM HEPES pH 7.8, 80 mM KCl, 0.5 mM EDTA, 0.5 mM EGTA, 6% glycerol, 35 ng/ul poly-dIdC, 1% milk, 1 h, room temperature; Ap Aiptasia and Nv Nematostella (sea anemones) / Co Capsaspora / Aq Amphimedon (sponge) / Dm Drosophila / Hu human; RHD is the Rel homology domain; high values mean tight binding
# Settings in all cases: dsDNA, one strand shown
# GST-Ap-NF-kB RHD = molecular target: T1, GST-Ap-NF-kB RHD (Exaiptasia pallida (Aiptasia), UniProt A0A913YAJ5 2-422)
# T1 sequence: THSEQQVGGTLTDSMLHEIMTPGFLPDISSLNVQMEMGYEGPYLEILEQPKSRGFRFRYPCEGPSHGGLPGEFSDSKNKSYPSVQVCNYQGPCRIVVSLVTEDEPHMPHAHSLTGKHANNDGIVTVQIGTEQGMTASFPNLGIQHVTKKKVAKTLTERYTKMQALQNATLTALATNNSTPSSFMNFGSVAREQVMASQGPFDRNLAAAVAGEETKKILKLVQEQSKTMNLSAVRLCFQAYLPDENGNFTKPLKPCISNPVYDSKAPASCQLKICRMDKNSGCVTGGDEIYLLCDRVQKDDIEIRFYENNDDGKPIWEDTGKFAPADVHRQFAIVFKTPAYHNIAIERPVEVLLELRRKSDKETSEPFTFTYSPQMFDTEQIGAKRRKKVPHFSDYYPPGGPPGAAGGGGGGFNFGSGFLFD
# [1] = molecular target: T2, GST-Nv-NF-kB (Cys allele) (Nematostella vectensis, UniProt E5G601 2-411)
# T2 sequence: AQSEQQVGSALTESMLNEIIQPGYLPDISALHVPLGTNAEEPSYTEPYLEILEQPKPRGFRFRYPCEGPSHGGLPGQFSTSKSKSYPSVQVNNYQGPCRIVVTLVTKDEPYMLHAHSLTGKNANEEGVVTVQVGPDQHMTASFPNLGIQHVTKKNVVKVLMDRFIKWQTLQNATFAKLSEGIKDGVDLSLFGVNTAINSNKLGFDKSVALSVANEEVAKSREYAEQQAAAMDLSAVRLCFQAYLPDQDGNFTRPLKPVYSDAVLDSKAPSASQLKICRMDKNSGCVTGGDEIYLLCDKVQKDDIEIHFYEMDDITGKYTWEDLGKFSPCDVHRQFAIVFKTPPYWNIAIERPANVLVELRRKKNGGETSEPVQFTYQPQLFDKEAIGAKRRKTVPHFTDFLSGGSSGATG
# [2] = molecular target: T3, GST-Nv-NF-kB (Ser allele) (Nematostella vectensis, UniProt A7UNT2 2-411)
# T3 sequence: T2 sequence with Q21R, C66S, S207N, E215Q, V217A, E225K, A268E, D399E
# GST-Co-NF-kB = molecular target: T4, GST-Co-NF-kB (Capsaspora owczarzaki, UniProt F1ARL5 200-546)
# T4 sequence: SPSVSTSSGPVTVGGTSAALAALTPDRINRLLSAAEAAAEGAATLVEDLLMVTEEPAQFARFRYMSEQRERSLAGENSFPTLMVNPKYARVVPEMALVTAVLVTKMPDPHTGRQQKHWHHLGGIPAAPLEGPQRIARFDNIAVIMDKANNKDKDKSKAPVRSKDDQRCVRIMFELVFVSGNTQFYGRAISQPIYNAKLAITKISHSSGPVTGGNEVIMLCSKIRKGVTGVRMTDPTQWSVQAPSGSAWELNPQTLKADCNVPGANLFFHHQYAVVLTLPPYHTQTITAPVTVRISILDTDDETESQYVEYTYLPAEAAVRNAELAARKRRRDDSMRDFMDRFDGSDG
# GST-Dm-Relish = molecular target: T5, GST-Dm-Relish (Drosophila melanogaster, UniProt Q94527 99-473)
# T5 sequence: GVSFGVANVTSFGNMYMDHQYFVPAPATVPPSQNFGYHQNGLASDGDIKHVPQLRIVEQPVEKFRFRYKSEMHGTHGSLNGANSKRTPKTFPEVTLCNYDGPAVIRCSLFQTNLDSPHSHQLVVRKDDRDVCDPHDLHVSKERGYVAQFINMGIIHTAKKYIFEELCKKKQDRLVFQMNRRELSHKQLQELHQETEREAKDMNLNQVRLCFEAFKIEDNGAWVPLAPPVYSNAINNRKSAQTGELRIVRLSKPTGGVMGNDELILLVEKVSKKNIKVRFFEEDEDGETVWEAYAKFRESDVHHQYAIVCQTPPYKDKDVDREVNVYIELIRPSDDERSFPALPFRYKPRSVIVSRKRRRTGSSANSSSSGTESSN
# GST-Aq-NF-kB = molecular target: T6, GST-Aq-NF-kB (Amphimedon queenslandica, UniProt A9Y5G7 2-389)
# T6 sequence: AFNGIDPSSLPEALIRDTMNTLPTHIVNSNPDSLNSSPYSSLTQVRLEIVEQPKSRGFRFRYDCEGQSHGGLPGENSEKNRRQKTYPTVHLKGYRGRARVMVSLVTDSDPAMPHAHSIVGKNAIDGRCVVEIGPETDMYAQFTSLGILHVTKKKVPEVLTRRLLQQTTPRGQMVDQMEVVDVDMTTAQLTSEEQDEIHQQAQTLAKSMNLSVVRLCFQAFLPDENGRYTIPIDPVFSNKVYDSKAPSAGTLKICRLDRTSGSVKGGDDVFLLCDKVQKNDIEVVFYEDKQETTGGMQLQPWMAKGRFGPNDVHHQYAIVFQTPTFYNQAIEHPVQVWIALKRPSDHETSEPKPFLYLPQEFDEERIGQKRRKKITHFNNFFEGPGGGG
# GST-Hu-p50 = GST-Hu-p50 (Homo sapiens, UniProt P19838 7-356)
# Sequence of GST-Hu-p50 (P19838 7-356): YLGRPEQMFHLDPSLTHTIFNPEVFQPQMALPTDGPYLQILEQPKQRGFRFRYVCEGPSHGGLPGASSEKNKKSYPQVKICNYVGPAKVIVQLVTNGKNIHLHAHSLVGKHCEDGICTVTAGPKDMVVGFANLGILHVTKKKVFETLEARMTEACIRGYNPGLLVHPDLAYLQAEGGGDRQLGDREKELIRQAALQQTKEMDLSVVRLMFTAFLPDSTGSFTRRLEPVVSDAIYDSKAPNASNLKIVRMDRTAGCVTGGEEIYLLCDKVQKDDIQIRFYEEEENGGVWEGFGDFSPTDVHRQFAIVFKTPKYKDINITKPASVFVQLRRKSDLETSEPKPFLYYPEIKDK
Sequence,binding signal (GST-Ap-NF-kB RHD) [z-score],binding signal [1] [z-score],binding signal [2] [z-score],binding signal (GST-Co-NF-kB) [z-score],binding signal (GST-Dm-Relish) [z-score],binding signal (GST-Aq-NF-kB) [z-score],binding signal (GST-Hu-p50) [z-score]
CCGATTAACATCACAATCCCCCCTGATGTTAATCGGGTCTTGATTCGCTTGACGCTGCTG,8.13,5.61,6.37,5.89,5.35,5.25,6.19
CCGATTAACATCAAGGGGGGATGTGATGTTAATCGGGTCTTGATTCGCTTGACGCTGCTG,5.69,4.01,5.38,4.75,4.07,4.34,4.32
CCGATTAACATCAAGAAGTTCCCTGATGTTAATCGGGTCTTGATTCGCTTGACGCTGCTG,3.54,3.73,2.6,2.42,3.58,4.79,3.17
CCGATTAACATCAGGGGAAACACTGATGTTAATCGGGTCTTGATTCGCTTGACGCTGCTG,6.4,8.15,9.65,7.63,9.02,7,6.08
CCGATTAACATCACCCGGGAAACTGATGTTAATCGGGTCTTGATTCGCTTGACGCTGCTG,2.48,2.39,3.08,4.78,1.11,2.32,1.81
CCGATTAACATCAGGGGGTGCACTGATGTTAATCGGGTCTTGATTCGCTTGACGCTGCTG,3.65,2.71,3.9,2.55,6.6,4.95,4.23
CCGATTAACATCAAGAATCCCCCTGATGTTAATCGGGTCTTGATTCGCTTGACGCTGCTG,9.83,9.82,10.5,6.36,9.1,7.61,7.83
CCGATTAACATCAGGGAAATTTATGATGTTAATCGGGTCTTGATTCGCTTGACGCTGCTG,5.86,8.28,7.67,5.84,4.1,7.49,5.55
CCGATTAACATCAAACTTCCCCCTGATGTTAATCGGGTCTTGATTCGCTTGACGCTGCTG,7.75,7.86,9.14,9.35,7.36,7.49,6.72
CCGATTAACATCAGGAGTTCCCCTGATGTTAATCGGGTCTTGATTCGCTTGACGCTGCTG,8.41,9.9,7.6,5.41,9.69,9.11,6.51
CCGATTAACATCAACTTCCCCCCTGATGTTAATCGGGTCTTGATTCGCTTGACGCTGCTG,7.03,6.37,6.34,9.16,7.29,6.32,5.76
CCGATTAACATCAGGGGGGAACCTGATGTTAATCGGGTCTTGATTCGCTTGACGCTGCTG,7.52,5.48,6.89,8.57,5.48,6.03,6.02
CCGATTAACATCAGGGGGGTGCATGATGTTAATCGGGTCTTGATTCGCTTGACGCTGCTG,4.21,2.54,3.71,3.47,4.16,3.59,3.86
CCGATTAACATCAGGGGACATTATGATGTTAATCGGGTCTTGATTCGCTTGACGCTGCTG,5.74,5.19,5.89,4.2,3.51,4.62,4.63
CCGATTAACATCAGGAACTCCCATGATGTTAATCGGGTCTTGATTCGCTTGACGCTGCTG,2.86,2.53,1.04,1.08,4.29,3.71,1.95
CCGATTAACATCAGGGGGAGAAATGATGTTAATCGGGTCTTGATTCGCTTGACGCTGCTG,7.1,6.13,7.48,10.7,3.41,4.8,6.45
CCGATTAACATCAGGGGAATTAATGATGTTAATCGGGTCTTGATTCGCTTGACGCTGCTG,6.97,9.44,10.2,7.92,7.21,6.31,6.52
CCGATTAACATCAGCAACCCCCCTGATGTTAATCGGGTCTTGATTCGCTTGACGCTGCTG,5.04,3.58,3.86,2.82,6.14,4.16,4.83
CCGATTAACATCAAACGCCCCCCTGATGTTAATCGGGTCTTGATTCGCTTGACGCTGCTG,4.79,4.46,3.85,3.84,4.9,5.57,5.03
CCGATTAACATCAAAATTCCCCTTGATGTTAATCGGGTCTTGATTCGCTTGACGCTGCTG,10.1,12.5,14.2,7.63,9.78,9.63,8.23
CCGATTAACATCAGAGTATTCCCTGATGTTAATCGGGTCTTGATTCGCTTGACGCTGCTG,3.08,2.98,3.2,2.71,2.22,3.06,1.6
CCGATTAACATCACTAGTCCCCCTGATGTTAATCGGGTCTTGATTCGCTTGACGCTGCTG,4.7,3.39,3.45,3.98,2.58,3.81,3.46
CCGATTAACATCAGGATCCCCCCTGATGTTAATCGGGTCTTGATTCGCTTGACGCTGCTG,8.27,6.24,6.33,5.45,8.78,6.39,6.19

# — paper PMC5700166
